From PubChem BioAssay AID624156 (Broad Institute, 2012)
In all, about 46,000 compounds went through this assay and about 900 (2%) were called active. Not shown: some 1% with an inconclusive outcome. For the sample, actives were picked, then their nearest neighbours and some compounds at random. Values without a mark were called inactive. Cut-off read from the data, not from the text of the source: active = ROS induction above about 79% (passing the limit was not always enough); inconclusive = no clear call, values can overlap the other calls.

Assay: ROS inducers in U2OS cancer cells, primary screen, cell-based, H2DCF-DA fluorescence (AID 624156);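 note: 0% = DMSO vehicle median and 100% = reference compound median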
Details: at 10 µM, active compounds read high

SMILES | ROS induction (% of piperlongumine)
N#CCC(=O)N(Cc1ccccc1)C(=O)Nc1cccc(F)c1 | -15.5%
Cc1c(C(=O)N(Cc2ccccc2)Cc2cccnc2)cnn1-c1ccc(F)cc1 | -9.45%
COC(=O)C(CC#Cc1ccc2c(c1)[C@]1(C(=O)N2)[C@H](c2ccc(O)cc2)N2[C@H](c3ccccc3)[C@H](c3ccccc3)OC(=O)[C@H]2[C@@H]1C(=O)NC[C@H](O)c1ccccc1)C(=O)OC | 16.4%
Cc1cc(-c2cccs2)c2c(N)c(C(=O)c3ccccc3)sc2n1 | 95.7% (active)
O=C(CN(Cc1ccc(Cl)cc1Cl)S(=O)(=O)c1ccccc1)N1CCCC1 | -2.84%
CCOC(=O)/C(C#N)=c1/s/c(=C2/C=Cc3ccccc3N2CC)c(=O)n1CC | 23.1%
Brc1ccc(CSc2c[nH]c3ccccc23)cc1 | -17.1%
COc1ccc(S(=O)(=O)N(C)C)cc1 | -6.36%
Cc1nc2ccccn2c1-c1ccnc(SCC(=O)c2ccc(Cl)cc2)n1 | 102% (active)
CCCC(O)C#Cc1cnc2c(c1)C(=O)N([C@H](C)CO)C[C@H](C)[C@H](CN(C)S(=O)(=O)c1ccc(C#N)cc1)O2 (stereo partly specified) | -0.235%
COc1cccc(-c2cnc3c(c2)C(=O)N([C@H](C)CO)C[C@H](C)[C@H](CN(C)Cc2ccncc2)O3)c1 | 32.7%
CC1CCC(NC(=O)c2ccccc2C(=O)O)CC1 (stereo unspecified) | -7.64%
Cc1sc2ncnc(SCC(=O)Nc3ccccc3)c2c1-c1ccccc1 | -2.63%
O=C(CSc1nnc(-c2ccccc2)c(-c2ccccc2)n1)Nc1ccccc1 | -5.87%
Cc1ccc(S(=O)(=O)N(C)C[C@@H]2Oc3ccc(NC(=O)Cc4cn(C)c5ccccc45)cc3C(=O)N([C@@H](C)CO)C[C@@H]2C)cc1 | -5.66%
Cc1ccc(S(=O)(=O)N(C)C[C@H]2Oc3ccc(NC(=O)Cc4cn(C)c5ccccc45)cc3CC(=O)N([C@@H](C)CO)C[C@H]2C)cc1 | 109% (active)
CC1CCN(C(=O)CCNS(=O)(=O)c2cccc3nsnc23)CC1 | -19.6%
N#CC(C(=O)Nc1cccc(C(F)(F)F)c1)=C1CCCCCC1 | 14.7%
COC(=O)c1ccc(NC(=S)N2CCOCC2)cc1 | -2.33%
CCn1c(SCC(=O)c2ccc(OC)cc2)nnc1-c1ccccc1F | -17.9%
C=CCN(C(=O)Cc1ccc(OC)cc1)c1nnc(-c2ccc(Cl)cc2)s1 | -4.96%
C=CCn1c2ccccc2c2nnc(SCCCC(=O)c3ccc(F)cc3)nc21 | 81.9% (active)

SMILES | ROS induction (% of piperlongumine)
CC(C)C1Cc2c(sc3nc(SCC(=O)Nc4ccccc4)nc(N)c23)CO1 (stereo unspecified) | 44%
C=CCNC(=O)[C@H]1[C@@H]2C(=O)O[C@@H](c3ccccc3)[C@@H](c3ccccc3)N2[C@@H](c2ccccc2OCCO)[C@]12C(=O)N(C(=O)OCCOC)c1ccc(C#Cc3ccc(OC)cc3)cc12 | 15.7%
C[C@@H]1CN([C@H](C)CO)C(=O)c2cccc(NS(=O)(=O)c3ccc(Cl)cc3)c2O[C@@H]1CN(C)Cc1ccc(Oc2ccccc2)cc1 | 16.8%
COc1ccc(C)cc1S(=O)(=O)N1CCN(C)CC1 | -20.4%
CC(C)CC(C(=O)O)N1C(=O)c2ccccc2C1=O (stereo unspecified) | -9.51%
C[C@@H]1CN([C@@H](C)CO)C(=O)c2cc(NC(=O)C3CC3)ccc2O[C@H]1CN(C)C | -0.632%
C[C@H]1CN([C@@H](C)CO)C(=O)Cc2cc(NS(=O)(=O)c3cccs3)ccc2O[C@H]1CN(C)Cc1ccncc1 | -8.79%
Cc1ccc(NC(=O)c2ccc(CSc3ccccn3)cc2)c(C)c1 | -9.72%
O=C(Oc1c(Br)cc(Br)c2cccnc12)N1CCOCC1 | 3.35%
O=C(COC(=O)c1cc2ccccc2cc1O)c1ccc(OCc2ccccc2)cc1 | 6.42%
CC(C)OC(=O)C1=c2s/c(=C\c3cccnc3)c(=O)n2C(N)=C(C#N)C1c1cccnc1 (stereo unspecified) | 104% (active)
CC[N+]1=C(C)C(C)(C)c2cc(-c3ccccc3)ccc21 | 52.6%
O=S(=O)(NCc1csc(-c2cccnc2)n1)c1ccc2c(c1)CCCC2 | 5.59%
Cc1cc(Nc2ccc(Cl)cc2)c2ccccc2n1 | 6.49%
Cc1ccc(S(=O)(=O)N(C)C[C@@H]2Oc3ccc(NC(=O)Cn4cnnn4)cc3CC(=O)N([C@H](C)CO)C[C@H]2C)cc1 | 101% (active)
c1ccc(Cc2nc3c4c5c(sc4ncn3n2)CCCC5)cc1 | 20.6%
O=C1O[C@H](c2ccccc2)[C@H](c2ccccc2)N2[C@H]1[C@@H](C(=O)N1CCN(c3ncccn3)CC1)[C@]1(C(=O)Nc3ccccc31)[C@H]2c1ccc(OCCO)cc1 | 69.8%
O=C1N(CCS(=O)(=O)c2ccccc2)Cc2ccccc2[C@H]2OC(c3ccc(OCCCO)cc3)=N[C@@]12CCS(=O)(=O)c1ccccc1 | 141% (active)
C[C@@H]1CN([C@H](C)CO)C(=O)Cc2cc(NC(=O)Cc3ccccc3)ccc2O[C@@H]1CN(C)Cc1ccccc1 | 35.5%
O=C(c1cc([N+](=O)[O-])ccc1NCc1cccnc1)N1CCOCC1 | 1.17%
COc1ccc(C=Nc2ccc(C(C)(C)C)cc2)cc1 | -6.06%
C[C@@H]1CN([C@H](C)CO)C(=O)c2cc(NS(=O)(=O)c3cccs3)ccc2O[C@H]1CN(C)Cc1ccncc1 | 26%

SMILES | ROS induction (% of piperlongumine)
COc1ccc(OC)c(NC(=O)CSc2n[nH]c(-c3ccncc3)n2)c1 | 148% (active)
COC(=O)[C@]1(Cc2ccccc2CN=[N+]=[N-])N=C(c2ccc(OCCCO)cc2)O[C@@H]1c1ccccc1CN=[N+]=[N-] | 86.1% (active)
CCOC(=O)N1CCC(NC(=O)NCc2noc3ccccc23)CC1 | -11.6%
C[C@H]1CN([C@@H](C)CO)C(=O)c2cc(NC(=O)Cc3cn(C)c4ccccc34)ccc2O[C@@H]1CN(C)Cc1ccc(Cl)c(Cl)c1 | 118% (active)
CC1C=CCC2C(=O)N(c3cccc(Cl)c3)C(=O)C12 (stereo unspecified) | -5.69%
CCOC(=O)c1nnn2c1nc(N1CCN(c3ccccc3)CC1)c1ccccc12 | 155% (active)
C=C1C(=O)O[C@H]2C3=C(C)C[C@H](OC(C)=O)C[C@]3(C)CC[C@@H]12 | 210% (active)
C[C@@H]1CCCCO[C@@H](CN(C)C(=O)NC2CCCCC2)[C@@H](C)CN([C@H](C)CO)C(=O)c2cc(NC(=O)CCC(F)(F)F)ccc2O1 | 37.6%
CCC/C=C/C(=O)OC1C(O)C23C(O)OC4(CCC5C6(C)CCC(OC7OC(C(=O)O)C(O)C(OC8OC(CO)C(O)C(O)C8OC8OC(C)C(O)C(O)C8OC8OCC(O)C(O)C8O)C7OC7OC(CO)C(O)C(O)C7O)C(C)(C)C6CCC5(C)C4(C)CC2OC(C)=O)C3CC1(C)C (stereo unspecified) | -31.6%
CN1CCN(CC(O)COc2ccc3ccccc3c2)CC1 (stereo unspecified) | -2.48%
C[C@@H]1CN([C@H](C)CO)C(=O)c2cccc(NC(=O)c3nc4ccccc4s3)c2O[C@H]1CN(C)Cc1ccccc1 | 10.3%
COc1ccc(C2NNC(=S)S2)cc1 (stereo unspecified) | -8.92%
c1ccc(Nc2ncnc3sc(-c4ccccc4)cc23)cc1 | 130% (active)
Cn1c(=NC(=O)CCOc2ccccc2)sc2cc(Br)ccc21 | 1.27%
CCc1cccc(NS(=O)(=O)c2cc(Br)cc3c2N(C(=O)C2CC2)CC3)c1 | 31.7%
C[C@H]1CN([C@@H](C)CO)C(=O)CCCn2cc(nn2)CO[C@H]1CN(C)S(=O)(=O)c1ccc2ccccc2c1 | 9.35%
CCOC(=O)c1c(C)nn(-c2ncccc2NC(=O)CCC(=O)O)c1C | -11.2%
Brc1ccc(/C=N/n2cnnc2SCc2ccccc2)cc1 | 2.37%
CC(=NCc1ccco1)C1=C(O)c2ccccc2C1=O | 146% (active)
C[C@H]1CN([C@@H](C)CO)C(=O)c2cc(NC(=O)Cc3cn(C)c4ccccc34)ccc2O[C@H]1CN(C)Cc1ccc(Cl)c(Cl)c1 | 4.82%
O=C1O[C@@H](c2ccccc2)[C@@H](c2ccccc2)N2[C@@H](c3ccc(OCCO)cc3)[C@]3(C(=O)Nc4ccc(C#CCCO)cc43)[C@@H](C(=O)O)[C@H]12 | 0.895%
C[C@H]1CN([C@@H](C)CO)C(=O)c2cccc(NS(=O)(=O)c3ccc(Cl)cc3)c2O[C@@H]1CN(C)Cc1ccc(Oc2ccccc2)cc1 | 23.2%

SMILES | ROS induction (% of piperlongumine)
O=C(O)c1ccc(S(=O)(=O)c2ccc(Cl)cc2)cc1 | -2.87%
C=C1C(=O)O[C@@H]2[C@H]3C(CO)=CC(=O)C3=C(C)C[C@H](OC(=O)Cc3ccc(O)cc3)[C@@H]12 | 205% (active)
Cc1noc(C)c1NC(=O)N(C)C[C@@H]1Oc2ccc(NC(=O)Nc3ccc(C(F)(F)F)cc3)cc2C(=O)N([C@H](C)CO)C[C@@H]1C | -6.13%
C[C@@H]1CCCCO[C@H](CN(C)Cc2ccncc2)[C@@H](C)CN([C@H](C)CO)C(=O)c2cc(NS(C)(=O)=O)ccc2O1 | -7.81%
Cc1noc(C)c1NC(=O)Nc1ccc2c(c1)C(=O)N([C@H](C)CO)C[C@@H](C)[C@H](CN(C)Cc1ccncc1)O2 | -4.05%
CC(C)c1ccc(N2C(=O)CSCC2(C(=O)NC2CCCCC2)c2ccc(Cl)cc2)cc1 (stereo unspecified) | -3.88%
N#Cc1c(SCC(=O)Nc2ccccc2)ncc2cc3ccccc3nc12 | 192% (active)
Fc1ccc(NCc2cn(-c3ccccc3)nc2-c2cccs2)c(F)c1 | -6.92%
Cc1cc(C(C)(C)C)cc(S(=O)(=O)Nc2ccc(C(=O)N3CCC(C)CC3)cc2)c1C | 5.57%
CO[C@H]1O[C@H](CO)[C@@H](OC(=O)Nc2ccccc2-c2ccccc2)[C@H](OC(=O)Nc2ccccc2)[C@H]1OC(=O)Nc1ccccc1 | 132% (active)
CC(CN1CCCC1)OC(=O)c1cc(C(C)(C)C)cc(C(C)(C)C)c1 (stereo unspecified) | 21.6%
CC1CC(NC(=S)N(C)C)CC(C)(C)C1 (stereo unspecified) | -10.5%
COc1ccc(NS(=O)(=O)c2ccc(OCC(F)(F)F)c(C#N)c2OCC(F)(F)F)cc1 | -8.52%
S=C(NCCc1ccc(Cl)cc1)Nc1ccccc1 | -13.7%
C=CCn1c(=S)sc2c(SCC(=O)N3CCc4ccccc43)ncnc21 | -9.07%
O=C1O[C@@H](c2ccccc2)[C@@H](c2ccccc2)N2[C@@H](c3ccccc3OCCO)[C@]3(C(=O)Nc4ccccc43)[C@@H](C(=O)N3CCCCCCC3)[C@H]12 | 108% (active)
C[C@H]1CN([C@@H](C)CO)C(=O)Cc2cc(NC(=O)Nc3ccc4c(c3)OCO4)ccc2O[C@H]1CN(C)Cc1ccc(C(=O)Nc2ccccc2N)cc1 | 29.3%
CCc1cccc(O[C@@H]2O[C@@H]3COC(c4ccccc4)O[C@H]3[C@H](O)[C@H]2NC(C)=O)c1 (stereo partly specified) | -15.2%
C[C@H](CO)N1C[C@H](C)[C@@H](CN(C)C(=O)Nc2ccc3c(c2)OCO3)Oc2c(cccc2N(C)C)C1=O | 6.93%
COCc1cc(C)nc2sc(C(N)=O)c(N)c12 | 10.2%
